These results are taken from PubChem BioAssay (NCI).

Compounds without any hit were thinned out: in the full panel of roughly 79,000, 15% have a hit. The source made the active and inactive calls. Rule as the data show it: active = growth inhibition above about 70%; inactive = the rest.

This assay is described as follows: NCI Yeast Anticancer Drug Screen. Data for the cln2 rad14 strain (AID 165).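 Also: 0% = growth equal to vehicle treated cultures.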 Particulars: S. cerevisiae cln2 rad14 strain, at 50.0 µM, active compounds read high. In outline: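 Yeast carrying cln2 and rad14 alterations (cell cycle control and DNA damage repair) were exposed to compounds. Growth inhibition was measured against vehicle-treated controls.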
Take `CC1CC[Si](C)(C)CC12C(=O)NC(=O)NC2=O` (stereo not given): the growth inhibition was -0.05% (inactive).
With `Nc1nc(N)c(N)c(N)n1` the figure was -3.05% (inactive); with `CCC(=O)c1ccc(N)cc1`, -26.4% (inactive); with `CNC(Cc1ccccc1)c1cccc(OC)c1O` (stereo not given), -28.4% (inactive).
Under `O=C(O)/C=C/C(=O)O.[Ni]` stands -45.5% (inactive).
With `CCOP(=O)(O)CP(=O)(O)OCC.CCOP(=O)(O)CP(=O)(O)OCC.[Cr]` the figure was -40.5% (inactive); with `COc1cc2c(cc1O)-c1c(OC)c(O)cc3c1C(C2)N(C)CC3` (stereo not given), -16.4% (inactive); with `C/C(=N\N=C(N)N)C(CN(C)C)C(c1ccccc1)c1c(O)c2ccccc2oc1=O` (stereo not given), 13.8% (inactive).
For the compound `Cc1cc(NC(=O)CCc2ccc(N)cc2)ccc1S(=O)(=O)F`, the growth inhibition is 81.8% (active).
With `[Cu].[NH2-].[NH2-].[NH2-].[NH2-]`, the growth inhibition is -64.8% (inactive).
`CCN(CC)C(=S)Cl`: the growth inhibition is -2.15% (inactive).
For the compound `N#CCCc1ccccc1`, the growth inhibition was -12.8% (inactive).
Under `C=C[CH2][Sn]([CH2]C=C)([CH2]CCC)[CH2]CCC` stands 99.2% (active); under `CC1(C)OC2COC(CN=[N+]=[N-])C2O1` (stereo not given), -0.8% (inactive).
With `C=CC(Cl)OC(=O)C(C)O` (stereo not given), the growth inhibition was 11.3% (inactive).
For the compound `CC(CN1NC12CCCC2)N1NC12CCCC2` (stereo not given), the growth inhibition was 24.4% (inactive).
Turning to `[CH3][Hg][O]C(C)=O`, the growth inhibition is 99.5% (active).
Under `COC(=O)C(CCC(=O)O)NC(=O)OCc1ccccc1` (stereo not given) stands -7.7% (inactive); under `O=C(C/C(=N/O)C(=O)NC1=C(Cl)C(=O)c2ccccc2C1=O)CC(c1ccccc1)c1c(O)c2ccccc2oc1=O` (stereo not given), 76.8% (active).
With `CCOC(OCC)c1ccccc1.[C-]#[O+].[C-]#[O+].[C-]#[O+].[Cr]`, the growth inhibition was 13.9% (inactive).
With `CCN1/C(=C/C=C2\CCC(/C=C/c3sc4ccc(Cl)cc4[n+]3CC)=C2N(c2ccccc2)c2ccccc2)Sc2ccc(Cl)cc21`, the growth inhibition is 4.05% (inactive).
For `Cc1nc2cccc(F)c2c(=O)n1-c1nnc(C(F)(F)F)s1`, the growth inhibition was 10.8% (inactive).
Under `CCC[As](=O)(O)c1ccc(Cl)cc1` stands 73.5% (active); under `[N-]=[N+]=NC(=O)Nc1ccccc1F`, -19.3% (inactive).
With `O=C(Nc1ccccc1)N(C1=NCC(CI)S1)c1ccc(F)cc1F` (stereo not given) the figure was 7.7% (inactive); with `CC(=O)C(C)(C)C`, 3% (inactive).
With `CC(SC(C)C(=O)N/N=C/c1ccc(N(CCCl)CCCl)cc1)C(=O)N/N=C\c1ccc(N(CCCl)CCCl)cc1` (stereo not given) the figure was -10.7% (inactive); with `CC12CC/C(=C3/C=CC(=O)S3)C=C1CCC1C2CCC2(C)C(O)CCC12` (stereo not given), 10.3% (inactive).
Take `N#Cc1ccc(C(Cl)(Cl)Cl)cc1`: the growth inhibition was -25.4% (inactive).
Under `CC(C)(C)C1COP(=O)(C(C)(C)C)OC1` (stereo not given) stands -38.6% (inactive).
Under `CCCCCCCC(=O)[O-].N.N.N.N.N.[Co+3].[O-][Cl+3]([O-])([O-])[O-]` stands 9.1% (inactive).
With `CC/C=C/C1(C)C(=O)NC(=S)NC1=O` the figure was 1.7% (inactive); with `Clc1ccc(NC2=NCCS2)cc1Cl`, -7.55% (inactive).
Take `NC(CP(=O)(O)O)C(=O)O` (stereo not given): the growth inhibition was -55.2% (inactive).
With `CCC(=O)C(CC(C)[N+](C)(C)C)(c1ccccc1)c1ccccc1` (stereo not given), the growth inhibition is 3.35% (inactive).
As to `CC(=[N-])CC(C)=O.CC(=[N-])CC(C)=O.[Cu+2]`, the growth inhibition was -18.3% (inactive).
As for `O=C1CN=C(c2ccccc2)c2cc(Cl)ccc2N1`, the growth inhibition is 16.1% (inactive).
With `OC(c1ccc2ccccc2n1)C1CCCCN1` (stereo not given) the figure was -8.15% (inactive); with `NC(=O)Cc1ccccc1`, 8.75% (inactive).
As to `CCCCOP(=S)(OCCCC)Oc1ccc(Cl)cc1Cl`, the growth inhibition was -0.25% (inactive).
